# From PubChem
# This is one part of a sample in which hits are shown more often than they occur.
# nsP2pro primary: Primary qHTS for inhibitors of NSP2Pro chikungunya virus (CHIKV); FRET peptide cleavage, nsP2pro, fluorescence 1 h; Polyprotein P1234 (Chikungunya virus (strain S27-African prototype)), Q8JUX6; Potency, µM (top dose mostly 24.9 µM), for inactives: at the highest dose activity change, negative = inhibition, actives largely listed as inhibitors; 31,000 tested, 1.1% active; AID 1964107, 2024; calls by dose curve; also: nearly all actives have a fitted effect of over 60% in size
# Target sequence (Q8JUX6 whole entry, looked up): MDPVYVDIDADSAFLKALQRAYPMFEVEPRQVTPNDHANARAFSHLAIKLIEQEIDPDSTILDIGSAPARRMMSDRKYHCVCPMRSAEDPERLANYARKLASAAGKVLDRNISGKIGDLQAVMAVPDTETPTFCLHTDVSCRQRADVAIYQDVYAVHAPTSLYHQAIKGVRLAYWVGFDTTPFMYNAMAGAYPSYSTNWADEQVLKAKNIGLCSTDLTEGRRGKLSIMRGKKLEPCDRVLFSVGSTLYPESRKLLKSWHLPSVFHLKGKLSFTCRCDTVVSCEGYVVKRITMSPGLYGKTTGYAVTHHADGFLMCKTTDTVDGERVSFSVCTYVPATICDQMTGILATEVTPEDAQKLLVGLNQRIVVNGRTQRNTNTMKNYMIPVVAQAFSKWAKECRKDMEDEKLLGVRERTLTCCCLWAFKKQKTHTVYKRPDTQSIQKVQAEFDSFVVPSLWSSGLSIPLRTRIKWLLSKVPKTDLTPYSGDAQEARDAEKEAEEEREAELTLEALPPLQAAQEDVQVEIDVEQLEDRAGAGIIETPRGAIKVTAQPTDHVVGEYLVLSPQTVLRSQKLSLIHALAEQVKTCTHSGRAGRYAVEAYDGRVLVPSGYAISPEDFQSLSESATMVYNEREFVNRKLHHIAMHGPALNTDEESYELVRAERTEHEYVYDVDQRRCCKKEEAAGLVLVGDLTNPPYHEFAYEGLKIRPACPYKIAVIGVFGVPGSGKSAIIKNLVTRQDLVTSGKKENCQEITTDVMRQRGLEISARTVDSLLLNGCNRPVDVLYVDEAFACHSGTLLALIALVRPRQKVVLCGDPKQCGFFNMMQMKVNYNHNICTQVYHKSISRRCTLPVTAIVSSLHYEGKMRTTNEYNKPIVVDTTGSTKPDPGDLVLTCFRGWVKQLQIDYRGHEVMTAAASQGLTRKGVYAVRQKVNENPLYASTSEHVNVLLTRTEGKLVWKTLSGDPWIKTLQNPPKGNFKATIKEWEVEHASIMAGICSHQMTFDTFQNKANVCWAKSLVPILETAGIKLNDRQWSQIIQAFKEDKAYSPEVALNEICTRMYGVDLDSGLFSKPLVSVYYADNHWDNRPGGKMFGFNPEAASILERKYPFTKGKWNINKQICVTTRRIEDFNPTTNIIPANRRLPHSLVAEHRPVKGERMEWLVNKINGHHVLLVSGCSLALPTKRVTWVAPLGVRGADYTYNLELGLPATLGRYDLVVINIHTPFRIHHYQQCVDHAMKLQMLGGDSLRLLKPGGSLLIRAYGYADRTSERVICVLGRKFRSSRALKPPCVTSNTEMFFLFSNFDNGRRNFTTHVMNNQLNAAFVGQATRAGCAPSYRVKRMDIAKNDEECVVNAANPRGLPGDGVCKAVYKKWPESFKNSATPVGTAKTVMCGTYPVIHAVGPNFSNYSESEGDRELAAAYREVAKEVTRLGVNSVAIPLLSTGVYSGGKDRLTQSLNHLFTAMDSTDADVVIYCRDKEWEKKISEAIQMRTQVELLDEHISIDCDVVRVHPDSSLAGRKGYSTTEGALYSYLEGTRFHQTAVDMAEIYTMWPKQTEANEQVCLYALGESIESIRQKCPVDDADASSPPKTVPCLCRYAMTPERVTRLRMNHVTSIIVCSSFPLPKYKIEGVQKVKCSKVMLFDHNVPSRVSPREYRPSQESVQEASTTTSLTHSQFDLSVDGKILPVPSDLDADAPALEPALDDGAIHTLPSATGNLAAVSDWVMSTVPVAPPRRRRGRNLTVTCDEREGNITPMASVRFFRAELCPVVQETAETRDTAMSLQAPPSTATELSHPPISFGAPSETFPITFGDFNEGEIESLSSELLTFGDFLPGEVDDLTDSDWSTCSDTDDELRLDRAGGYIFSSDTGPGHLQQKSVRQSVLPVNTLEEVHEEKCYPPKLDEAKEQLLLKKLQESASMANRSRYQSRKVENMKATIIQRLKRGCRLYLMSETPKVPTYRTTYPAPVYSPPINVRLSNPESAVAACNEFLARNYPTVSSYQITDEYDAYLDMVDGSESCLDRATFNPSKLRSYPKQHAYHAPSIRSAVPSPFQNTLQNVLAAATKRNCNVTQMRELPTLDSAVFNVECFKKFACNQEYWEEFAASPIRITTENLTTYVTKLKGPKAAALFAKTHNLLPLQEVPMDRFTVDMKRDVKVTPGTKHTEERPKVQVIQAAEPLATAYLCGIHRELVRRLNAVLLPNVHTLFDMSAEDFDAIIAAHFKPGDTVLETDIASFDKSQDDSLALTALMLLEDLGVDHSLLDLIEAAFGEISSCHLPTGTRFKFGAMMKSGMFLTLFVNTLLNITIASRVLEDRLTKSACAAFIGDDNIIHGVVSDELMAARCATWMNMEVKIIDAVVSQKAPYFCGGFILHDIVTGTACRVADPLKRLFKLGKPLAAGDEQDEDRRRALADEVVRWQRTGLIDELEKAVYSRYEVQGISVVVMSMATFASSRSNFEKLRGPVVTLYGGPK
#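 Enzyme 150 nM, substrate 2.5 uM (both final); Tris-HCl 10 mM pH 8.0 + 0.01% Tween 20; cpd up to 25 uM, 7 pts; 15 min preinc., 1 h RT; fluorescence ex 525/em 598.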
# The depositor's hits bear a star; i = inactive; [ ] = remark or other dose. % is scaled to controls: 0 for no effect and ±100 for the full control effect; potency is read from the fitted curve at half-maximal effect.
SMILES,nsP2pro primary
Cc1ncc(CNC(=O)N(CCCl)N=O)c(N)n1,-2%
COc1ccc2cc(CNc3ccccc3)c(=O)n(CC(=O)Nc3ccc(C(C)=O)cc3)c2c1,-10%
O=C1c2ccccc2NC(c2ccc(-c3ccc(Br)cc3)o2)N1O (stereo not given),13µM*
Cc1oc2c(cc(NS(=O)(=O)c3ccc(C(C)C)cc3)c3ccccc32)c1C(=O)OCc1ccccc1,-21%
FC(F)(F)c1ccccc1-c1nc(NCc2ccc(-c3ccc(Cl)cc3)cc2)c2ccccc2n1,-18%
CC1=CC2/C=C(\C)CCC(O)C(O)/C=C/C(=O)OC23C(=O)NC(CC(C)C)C3C1C (stereo not given),-14%[10 µM]
O=C(O)c1ccnc2cc(C(OCCCN3CCCCC3)c3ccccc3Cl)[nH]c12 (stereo not given),18%
Clc1ccc(-c2csc(NN=C3CCCC3)n2)cc1,27%
CCOC(=O)c1ccc(N2C(=O)c3n[nH]c(-c4ccco4)c3C2c2cccc(F)c2)cc1 (stereo not given),18%
COc1cccc(CNc2ccc(S(=O)(=O)Nc3ccc(N4CCNCC4)cc3)cc2)c1O,5%
CN1CCN(C(=O)c2ccc3nnc(C4CCCC4)n3c2)CC1,0%[39.2 µM]
CC1=C2C[C@@]3(C)C(CCC[C@@H]3C)C(O)C2(O)OC1=O (stereo not given in full),11µM*
CC(=O)NCCc1c[nH]c2ccccc12,4%[39.2 µM]
O=C1Nc2ccccc2/C1=C\c1ccc([N+](=O)[O-])cc1,-9%
CCOC(=O)c1[nH]c2c(c1C)C(=S)CC(c1ccco1)C2 (stereo not given),13µM*
O=C(NCc1c[nH]c2ncccc12)c1ccccc1Cl,4%[39.2 µM]
O=C(c1ccc(F)cc1)N1C[C@@H]2C[C@H](C1)c1ccc(NS(=O)(=O)Cc3ccccc3)c(=O)n1C2,13µM*
O=C(NCc1ccccc1)c1cc2sccc2n1Cc1ccc(F)cc1,7%
CN1CCN(c2ccc(NC(=O)CN(C)Cc3c(O)ccc4ccccc34)cc2)CC1,13µM*
C#CCOc1ccc(-c2nnc3n2N=C(c2ccc(OC)c(OCC(C)=O)c2)CS3)cc1,-4%
CCN(CC)C(=O)C(c1ccccc1)N1CCN(c2ccc(NC(=O)c3ccccc3-c3cccnc3)cc2F)CC1 (stereo not given),1%
CC(=O)c1ccc(N2CCN(c3ccc(NC(=O)c4ccc(F)cc4)cc3C(=O)O)CC2)cc1,36%
Cc1ccc(-c2cc(C(=O)NC3CCCCC3)c3ccccc3n2)cc1C,i
CCCOc1ccccc1C(=O)Nc1nc2c(s1)CCCC2,13µM*
NC(=O)N/N=C/c1ccc([N+](=O)[O-])o1,-26%
SMILES,nsP2pro primary
Cc1ccc(S(=O)(=O)Nc2cc(C(F)(F)F)ccc2C(=O)Nc2nc(-c3ccccc3)cs2)cc1,-3%
Fc1ccc(CN2CCn3c(nnc3-c3ccncc3)C2)cc1,-5%
O=C(Cc1ccccc1)Nc1sc2c(c1C(=O)Nc1ccccc1)CCCCC2,-28%
O=c1oc2c3c(ccc2c2ccccc12)OCN(Cc1cccc(Cl)c1)C3,-13%
COc1cccc(-c2cc(C3CCN(C(=O)Nc4ccccc4C(F)(F)F)CC3)[nH]n2)c1,i
C/C(=C(\CCO)SS/C(CCO)=C(\C)N(C=O)Cc1cnc(C)nc1N)N(C=O)Cc1cnc(C)nc1N,11µM*
CC(C)Oc1ccc(-c2c[nH]cc2CN(C)CCN)cc1,60%
NCCC[C@H](N)CC(=O)N[C@H]1CNC(=O)[C@H]([C@H]2C[C@H](O)N=C(N)N2)NC(=O)/C(=C/NC(N)=O)NC(=O)[C@H](CO)NC(=O)[C@H](CO)NC1=O,7%
O=C1CCCC2=C1C(c1[nH]ncc1Cl)N=C(Nc1nccs1)N2 (stereo not given),-3%
CC(=O)c1ccc(N2CCN(S(=O)(=O)c3ccc4c(c3)CCCN4C(C)=O)CC2)cc1,-7%
Cc1ccc(-c2ccc(=O)n(CC(=O)N(C)C(C)c3cccs3)n2)cc1 (stereo not given),-2%
CC(=O)OC[C@]12C[C@H](OC(=O)CC(C)C)C(C)=C[C@H]1O[C@@H]1[C@H](O)[C@@H](O)[C@@]2(C)[C@]12CO2,-7%[10 µM]
Cc1nc(C)c(C(=O)N2CCCC2c2nc(CCOCC3CCCC3)no2)s1 (stereo not given),-1%
COc1ccccc1Oc1ccc(N(Cc2cccnc2)S(=O)(=O)CC(F)(F)F)cc1,11µM*
Cc1ccc(NC(=O)Nc2ccc3c(c2)N(C)C(=O)c2ccccc2S3)c(C)c1,-8%
CCNC(=O)N[C@@H]1C=C[C@@H](c2c(C)nn(-c3ccc(C(F)(F)F)cc3)c2C)C1,11µM*
COCC(=O)N1CCC(c2nn(-c3ccccn3)c(=O)[nH]2)CC1,-40%[39.2 µM]
CC(C)=CCC[C@](C)(OC1OC(COC2OCC(O)C(O)C2O)C(O)C(O)C1O)[C@H]1CC[C@]2(C)[C@@H]1[C@H](O)C[C@@H]1[C@@]3(C)CC[C@H](OC4OC(CO)C(O)C(O)C4OC4OC(CO)C(O)C(O)C4O)C(C)(C)[C@@H]3CC[C@]12C (stereo not given in full),-12%[10 µM]
CN1CCCC1c1nc(C2CN(S(=O)(=O)Cc3cccc(F)c3)C2)no1 (stereo not given),-11%
Cc1cc(Nc2c(Nc3nnc(-c4ccncc4)s3)c(=O)c2=O)ccc1Cl,i
O=C(NN1C(=O)[C@@H]2[C@@H]3C=C[C@@H]([C@H]4C[C@@H]34)[C@@H]2C1=O)c1ccc(C(F)(F)F)cc1,-12%
O=C1COCC2(CN(c3ccc(C(F)(F)F)cn3)C2)CN1c1ccccc1F,11µM*
O=C(O)c1cccc(-c2noc(-c3ccc(F)cc3)n2)c1,i
Cc1ccnc(NC(=S)N2CCN(c3ccc(Cl)c(Cl)c3)CC2)c1,i
COc1cccc(CNc2ccc(S(=O)(=O)Nc3ccc(C4CCNCC4)cc3)cc2)c1O,-3%
SMILES,nsP2pro primary
O=C(NCc1nnc2n1C(C(=O)N1CCCC1)CC2)Nc1cccnc1 (stereo not given),-20%
CCCCCCC(COC(=O)c1cccnc1)(COC(=O)c1cccnc1)COC(=O)c1cccnc1,3%
CN(C)c1cccc(-c2nc(N3CCC(C(N)=O)CC3)ncc2F)c1,5%
Cc1cn2nc(-c3cc(=O)n4cc(N5CCNC6(CC6)C5)ccc4n3)cc(C)c2n1,13%
CC(=O)Nc1sc2c(c1-c1nc3ccccc3o1)CCN(C(C)C)C2,i
CCN(CC)C(=O)N[C@@H]1C=C2c3cccc4[nH]cc(c34)C[C@@H]2N(C)C1,12µM*
Cc1c(P(=O)(c2ccccc2)c2ccccc2)c2ccccc2n1C,11µM*
CN1CCc2cc3c(cc2C1C1OC(=O)c2c1ccc1c2OCO1)OCO3 (stereo not given),-11%
CCCOc1nccnc1NC1CCN(C(=O)c2cccnc2)CC1,i
CN(C)Cc1nnc(C2CC(NC(=O)c3cc(-c4cccn4C)n[nH]3)C2)n1C (stereo not given),0.5µM*
Cc1cc(O)cc(Oc2cc(C)c(C(=O)O)c(O)c2)c1,-15%
CCCCc1ccc(NS(=O)(=O)c2ccc(F)cc2)cc1,-9%
CS(=O)(=O)c1ccc(Oc2cc(F)cc(C#N)c2)c2c1[C@H](O)[C@H](F)[C@@H]2F,-7%
O=C(c1cnccn1)N1C[C@@H]2OCC(=O)N(CC3CCCCC3)[C@@H]2C1,-29%[39.2 µM]
